High-throughput results (PubChem)
BRCA1 expr act: BRCA1 expression activation | MCF7-BRCA1-FFLuc reporter, luminescence, 48 h; response scale: scaled: vehicle 0%, 10 µM genistein 100% | hit rate 1.1% among 380,000 | Potency, µM (series often up to 46.1 µM), without a hit: at the highest dose activation, hits mostly activators; further: potency means the concentration at half of the fitted maximal effect; nearly all actives have a fitted effect of over 80% in size
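MCF7 cells carrying a BRCA1-firefly luciferase reporter (2000 cells/well, phenol-red free MEM) were attached for 2 h at 37 °C, then given compounds for 48 h. Luminescence was read 15 min after luciferase reagent; activity normalized to genistein (10 microM) and DMSO.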
CCT chaperon mod: changes cytosolic chaperonin activity; activity change, % (no concentration beside the values), hits read low; AID 651819; hit rate 0.3% among 360,000; purified chaperonin ATPase assay, HTRF ADP detection, 30 min; in the data active means activity change below about -30%; further: on the % scale 0 is the no-effect control and ±100 the full control effect
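Enzyme 40 or 20 nM (batch-dependent) in Tris pH 7.4/KCl/MgCl2/DTT; cpd 76 uM single point; ATP 10 uM; 30 min 37 °C; Transcreener ADP HTRF detection, 30 min RT; ratio 665/615.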
AT treatment: potential ataxia-telangiectasia treatments restoring KAP-1 phosphorylation; Potency, µM (doses to about 57.5 µM), for inactives: at the highest dose activation, most hits filed as activators; hit rate 0.19% among 320,000; F2112 A-T fibroblasts, KAP-1 phosphorylation AlphaLISA; neocarzinostatin DNA damage 30 min before lysis; further: potency means the concentration at half of the fitted maximal effect; % of control where 0% means no effect; nearly all actives have a fitted effect of over 45% in size
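hTERT-immortalized A-T patient fibroblasts (F2112), 500 cells/well in OPTI-MEM, 1% FBS, got compounds for 60 min, then NCS for 30 min at 37C. Lysates were then assayed for phospho-KAP-1 by AlphaLISA (anti-pKAP1 donor, anti-KAP1 acceptor beads), 6 hr at 25C.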
MmCpn inh: M. maripaludis TRiC chaperonin inhibition; purified Mm-Cpn ATPase, ADP Transcreener TR-FRET; Potency, µM (top dose mostly 76.9 µM), for inactives: at the top dose activity, negative = inhibition, usual class: inhibitors; hit rate 0.031% among 330,000; AID 504842; further: potency means the concentration at half of the fitted maximal effect; on the % scale 0 is the no-effect control and ±100 the full control effect; nearly all actives have a fitted effect of over 80% in size
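Eu-cryptate anti-ADP/ADP-d2 competition gives a ratio inversely related to ADP. Enzyme at 25 nM was pre-exposed to compound for 10 min, then given 10 uM ATP for 30 min, 37°C throughout.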
Akt phos inh: blocks phosphorylation of Akt; Neuro2A IGF-stimulated pAkt S473 HTRF, 20 min; stronger effect = lower value; activity change, % for hits at 50 µM; hit rate 0.32% among 360,000; AID 651550; in the data active means activity change below about -80%; inconclusive means mostly about -51% to -80%; further: on the % scale 0 is the no-effect control and ±100 the full control effect
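Neuro2A cells (4,500/well, DMEM with 0.5% FBS) were treated with compound at a single 50 µM final concentration, stimulated with 6 nM IGF for 20 min at 37 °C, and lysed. Phospho-Akt Ser473 was read by HTRF as 665/615 ratio ×10^4.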
* marks the source's active call; other numbers are inactive results; i = inactive; ? = inconclusive; . = no result shown. Hits are enriched below; roughly 1.8% of the tested compounds scored in any of these assays. Unless noted, the call rests on the fitted dose curve; in most records, active means well fitted curve in the direction sought with a large enough effect; inconclusive means small, poorly fitted or top-dose-only effect, or another doubt; inactive means no such curve, though single readings can be large; an effect the other way counts as inactive or inconclusive.

SMILES	BRCA1 expr act	CCT chaperon mod	AT treatment	MmCpn inh	Akt phos inh
O=C(Cc1cccs1)N1CCN(S(=O)(=O)c2ccc(Cl)c(C(F)(F)F)c2)CC1	18%	-69*	-2%	0%	i
C[C@H](NC(=O)c1ncn2c1C(=O)NC[C@H]2C)C(=O)OC(C)(C)C	-2%	-2	.	.	i
COc1ccc(-c2c(-c3ccccc3OC)sc3ccccc23)cc1	0%	-2	21%	14µM*	i
CC(=O)c1ccc(OCc2cc(C(=O)N(C)CCOc3ccc(C)cc3)no2)cc1	4µM*	1	21%	-1%	i
Cc1ccc(C(C)C)c(OCC(=O)N/N=C/c2ccc(S(=O)(=O)O)o2)c1	0%	2	14µM*	3%	i
Cc1[nH]n(-c2ccc([N+](=O)[O-])cc2)c(=O)c1/C=N/N1CCOCC1	35%	-1	17%	-2%	i
CCCSc1nnc2n(-c3ccc(OC)cc3)c(=O)c3c4c(sc3n12)COC(C(C)C)C4 (stereo not given)	1%	.	.	.	.
CC(=O)Nc1ccc(N(C)C)cc1[N+](=O)[O-]	0%	0	-9%	-2%	-109%*
Cc1ccc2ccc3c(c2n1)NS(=O)(=O)c1ccc(C(F)(F)F)cc1-3	-31%	.	.	.	.
CCOC(=O)c1cc(Br)c(=O)n2ccccc12	-50%	-2	0%	28µM*	i
CCOc1ccc(S(=O)(=O)Nc2ccc(O)c(Sc3ncn[nH]3)c2)cc1	-22%	-38*	6%	2%	i
COc1ccc(CNC(=O)CN2C(=O)COc3ccc(S(=O)(=O)N4CCC(C)CC4)cc32)cc1	-26%	1	4%	-2%	i
Cc1ccc(NC(=O)COc2ccccc2)cc1Cl	18%	1	4%	-5%	i
COc1ccc([C@H]2CC(=O)C=C(c3cccc4c3Oc3ccccc3S4)C2)cc1	-18%	-1	12%	-16%	i
Nc1nc(SCc2ccccc2)[nH]c(=O)c1-c1ccccc1	10µM*	-3	1%	1%	i
CCCCCc1nc(-c2nonc2N)no1	8%	0	2%	-1%	-120%*
Cc1c(C(=O)N2CCCC2)oc2ccc(Br)cc12	6.3µM*	1	18%	0%	i
COc1ccccc1-c1sc2cc3c(cc2c1C#CC1(O)CCCCC1)OCO3	0%	1	7%	?	i
COC(=O)Cn1c(SCc2ccccc2)nc2ccccc21	7.9µM*	-2	.	-2%	i
NC(=O)COc1ccccc1C(=O)Nc1ccccc1	0%	.	.	.	.
O=C(CNC(=O)COc1ccccc1)NCc1cccnc1	7%	-41*	6%	1%	i
O=C(CC(c1ccco1)C1CCCCC1=O)c1ccco1 (stereo not given)	-7%	-38*	0%	0%	i
O=C(CC(SCc1ccco1)c1ccc(O)cc1)c1cccs1 (stereo not given)	?	-1	-3%	-2%	i
Cc1cc2oc(=O)cc(CN3CCN(Cc4ccccc4)CC3)c2cc1Cl	8%	-2	-10%	-2%	-111%*
Cc1nnc(NC(=O)CSc2nc3ccccc3o2)s1	1%	0	-3%	0%	i
SMILES	BRCA1 expr act	CCT chaperon mod	AT treatment	MmCpn inh	Akt phos inh
CN(C)S(=O)(=O)c1cccc(NC(=O)c2cc(-c3cccs3)nc3ccccc23)c1	-35%	-32*	7%	?	i
COc1cc(OC)cc(C(=O)Nc2cc(NC(=O)c3ccco3)ccc2OC)c1	-25%	-1	10%	-20%	i
O=C(c1ccccc1)c1cccc(NC(=O)c2ccco2)c1	11µM*	-2	9%	0%	i
CC(C)n1nnnc1SCC(=O)c1ccc2c(c1)OCCO2	3%	3	-6%	-3%	i
CCCCNc1c(-c2ccc(OC)c(SC3CCCCC3)c2)nc2ccc(Cl)cn12	0%	-1	-7%	2%	i
c1ccc(-c2cnnc(SCc3cn4cccnc4n3)n2)cc1	16%	-3	2%	2%	-112%*
CCOC(=O)N1CCC(n2c(SCC(=O)Nc3nccs3)nc3ccsc3c2=O)CC1	-8%	-1	1%	0%	-81%*
CC(=O)c1ccc(OCc2cc(C(=O)N(C)Cc3nc4c(C)cccc4[nH]3)no2)cc1	-19%	0	13%	1%	i
C/C=C(\NNC(C)=O)c1ccc(O)cc1	9%	.	.	.	.
N=c1ccn2c(n1)OC1C(O)[C@@H](CO)O[C@H]12 (stereo not given in full)	-26%	.	.	.	.
CCCCCCCCCn1ccc(=N)cc1	-71%	-4	3.2µM*	2%	i
Cc1cc(C(=O)OCC(=O)Nc2cc(C)on2)c2ccccc2n1	-14%	-35*	3%	0%	i
